# Screening data as filed in PubChem BioAssay.
# Only some compounds are listed: those with a hit (about 4.5% of all), similar ones and a draw of the others.
# ssDAF12 agonist = S. stercoralis DAF-12 activation, primary screen | HEK293 ssDAF-12/GRIP1 lit1-tk-luc reporter, luminescence; % of 3 µM dafachronic acid response | activation, % at 6.8 µM | hit rate 1% among 370,000 | AID 652126;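 active = activation above the mean over all tested compounds plus 3 SD, cut at about 0.9% in these data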;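 also: 0% = DMSO-only wells and 100% = 3 µM delta7-dafachronic acid wells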
# DAX1 inh-1 = inhibitors of DAX1 repression of SF-1 activated StAR promoter | HEK293T StAR-luciferase reporter, SF-1/DAX-1 repression relief | inhibition, % at 6.8 µM | hit rate 1.1% among 370,000 | AID 652010;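 active = inhibition above the mean over all tested compounds plus 3 SD, cut at about 3.6% in these data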;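 also: 0% = DAX-1 cells with DMSO and 100% = cells lacking DAX-1 with DMSO; higher inhibition means more luminescence from relief of DAX-1 repression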
# hcDAF12 agonist = H. contortus DAF-12 activation, primary screen; HEK293 hcDAF-12 lit1-tk-luc reporter, luminescence; 0% DMSO, 100% Δ7-dafachronic acid; activation, % at 6.8 µM; hit rate 1.4% among 370,000; AID 652067;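 active = activation above the mean of all tested compounds plus 3 SD, cut at about 5.5% in these data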;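 also: 100% = response to 3 µM Δ7-dafachronic acid high control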
# DAX1 inh-2 = NR0B1 (DAX1) inhibition; P51843; inhibition, % at 6.75 µM; AID 504766; HEK293 Gal4-DAX1 luciferase reporter, luminescence; hit rate 0.99% among 340,000;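 active = inhibition above the mean over all tested compounds plus 3 SD, cut at about 4.2% in these data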;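 also: 0% = DAX1-transfected cells with DMSO and 100% = empty-vector control cells with DMSO; inhibition shows as a rise in luminescence from relieved DAX1 repression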
# Target sequence (P51843 207-470 limits assumed): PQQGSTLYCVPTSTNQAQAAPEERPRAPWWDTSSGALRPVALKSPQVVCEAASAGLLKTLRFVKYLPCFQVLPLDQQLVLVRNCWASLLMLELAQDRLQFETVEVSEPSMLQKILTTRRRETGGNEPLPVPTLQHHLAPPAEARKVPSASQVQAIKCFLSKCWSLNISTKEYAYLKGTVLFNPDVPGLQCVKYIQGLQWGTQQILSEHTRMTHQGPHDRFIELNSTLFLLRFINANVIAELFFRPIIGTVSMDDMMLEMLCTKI
# hgDAF-12 ag = agonists of H. glycines DAF-12 nuclear receptor | HEK293 GAL4-hgDAF12 UAS-luciferase reporter, agonist luminescence; normalized to butyrate control | activation, % at 6.8 µM | hit rate 1.8% among 370,000 | AID 687014;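 active = activation above a cutoff set at the mean of all screened compounds plus 3 SD, cut at about 10% in these data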;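 also: 0% = DMSO wells and 100% = sodium butyrate wells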
# FXN GAA850 act = increases GAA850 frataxin promoter reporter activity | HEK293 lucGAA850 FXN promoter luciferase reporter, 24 h; percent of 10 µM SAHA response | activation, % at 6 µM | hit rate 0.56% among 360,000;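 active = activation above the average of all compounds screened plus 3 SD, cutoff fixed separately per campaign, cut at about 7.5% in these data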;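 also: 0% = DMSO wells and 100% = 10 µM SAHA wells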
# Starred values were filed as active, the others as inactive; . = no result shown.
SMILES,ssDAF12 agonist,DAX1 inh-1,hcDAF12 agonist,DAX1 inh-2,hgDAF-12 ag,FXN GAA850 act
CCS(=O)(=O)Nc1ccc2c(c1)C(=O)N(C)[C@@H]1CC[C@H](CC(=O)N[C@@H]3CCN(Cc4ccccc4)C3)O[C@H]1CO2,-1,0,-2,.,-2,.
O=C(O)Cc1sc(Nc2ccc(Cl)cc2)nc1-c1cccs1,0,2,5.8*,.,9,.
Clc1ccc(OCc2noc(-c3ccsc3)n2)c(Cl)c1,0,2,2,8.3*,11*,4
C/C=C/c1ccc(OCCCCOc2ccccc2C(C)=O)c(OC)c1,0,1,-1,-1,-1,0
CC(=O)/C=C1/C(=O)Nc2ccccc21,0,0,6.0*,0,2,-2
CCCCc1cc(=O)oc2cc(C)cc(OCC(=O)N3CCC(C(N)=O)CC3)c12,-1,-1,-1,1,1,-1
O=C(NC(=S)Nc1nc2ccc(F)cc2s1)c1ccco1,2.6*,2,5.8*,2,5,4
CCC(C(=O)NCCCN1CCN(C)CC1)n1nc(C)c2sc3ccccc3c2c1=O (stereo not drawn),-1,0,0,0,0,-1
CN1CCN(c2ccc(NC(=O)CSc3ccccc3)cc2F)CC1,0,3,4,5.3*,11*,0
N#Cc1ccc(S(=O)(=O)N2CCCc3nc(-c4ccccc4)ccc32)cc1,1,-1,0,.,2,.
Cc1ccc(-c2nnc(SCC(=O)Nc3ccc(OCc4ccccc4)cc3)n2-c2ccc(Cl)cc2)cc1,-1,-1,1,.,0,.
CC(OC(=O)/C(C#N)=C/c1ccco1)C(=O)N(C)c1ccccc1 (stereo not drawn),2.5*,-1,1,0,2,2
CCOC(=O)[C@@]12CCC3=C1N(CCC3)C(=O)[C@H](CC(=O)NCC1CCCCC1)C2,-1,1,-2,.,9,.
O=C(O)c1ccc(NC2=C(Cl)C(=O)c3ccccc3C2=O)cc1,0.9*,0,6.7*,3,2,1
CC(CCC(=O)Nc1nncs1)C(=O)O (stereo not drawn),-1,0,1,3,0,1
CC(Sc1nnc(-c2ccco2)n1N)C(=O)NCC1CCCO1 (stereo not drawn),-1,-1,-1,0,1,2
O=c1[nH]c2c(s1)C=Nc1ccccc1N2,0,3,6.2*,1,8,3
COc1ccc(NCc2cc3cc(OC)ccc3[nH]c2=O)cc1,-1,0,1,0,0,2
O=C(N/N=C1\CCc2ccccc21)c1ccccc1Cl,0,2,3,3,12*,4
C[C@H](CCC(=O)N(c1ccccc1)c1ccccc1)CC1CCCCC1,-1,0,0,.,0,.
Nc1nc(NCCCN2CCOCC2)nc(Nc2ccc(F)cc2)c1[N+](=O)[O-],-1,0,-2,0,0,2
Cc1ccc(NC(=O)Nc2cnccn2)cc1,0,4.3*,0,2,8,4
CCC(=O)Nc1ccc2c(c1)C(=O)N(C)[C@@H]1CC[C@@H](CC(=O)NCc3ccc(OC)cc3)O[C@H]1CO2,0,1,0,.,1,.
O=C(NCC(=O)N(c1ccccc1)C(C(=O)NC1CCCC1)c1cccnc1)c1ccco1 (stereo not drawn),-1,1,0,0,-1,-2
CN(C(=O)c1ccco1)c1nc(-c2ccc(F)cc2)cs1,0,2,4,5.2*,8,6
SMILES,ssDAF12 agonist,DAX1 inh-1,hcDAF12 agonist,DAX1 inh-2,hgDAF-12 ag,FXN GAA850 act
COC(=O)[C@]12C[C@H](CC(=O)N3CCN(C(=O)C4CC4)CC3)C(=O)N(Cc3ccco3)C1=C[C@H](C1CCCC1)O[C@@H]2C,0,0,1,.,1,.
Clc1nc2ccccc2cc1-c1nnn(-c2ccccc2Br)n1,0,0,3,1,1,2
c1cncc(-c2csc(-c3cccnc3)n2)c1,-1,-1,1,4.7*,6,0
CCOc1ccc(Oc2c(Cl)cnn(Cc3cccc4ccccc34)c2=O)cc1,-1,1,-1,.,0,.
N#C/C(=C\c1ccc(N2CCOCC2)c([N+](=O)[O-])c1)c1nc2ccccc2[nH]1,-2,0,-1,-2,3,2
OC(COc1ccc2ccccc2c1Cl)CN1CCOCC1 (stereo not drawn),-1,2,1,2,12*,3
S=C(Nc1ccccc1Oc1ccccc1)Nc1cccc(Cl)c1Cl,1.0*,0,4,0,0,2
CSc1ccccc1OCc1cc(C(=O)N2CCN(C)C(c3ccccc3)C2)no1 (stereo not drawn),-1,0,4,1,4,-1
CCOC(=O)/C=C(\C)Sc1cc(O)c2ccccc2c1O,1,-1,5.8*,-3,-4,0
O=C(Nc1sc2c(c1C(=O)O)CCCC2)c1cccs1,-1,2,3,1,6,3
CCC(=O)Nc1nc2ccc3nc(C)sc3c2s1,0,3,2,1,11*,2
Cc1n[nH]c(C)c1CCC(=O)N/N=C/c1c[nH]c2ccccc12,2.1*,1,6.1*,1,1,2
O=C(COC(=O)c1c(F)cccc1Cl)NC1CCCCC1,1.0*,2,2,1,6,4
CCN(CC)c1cc2c(c3c1ccn3C)C1CCC2O1 (stereo not drawn),0.9*,0,-2,.,-2,.
O=C(O)c1cccc(-n2cc(-c3cccc(C(F)(F)F)c3)cn2)c1,1,1,5,1,13*,5
CC(=O)c1cccc(Nc2nc(-c3cccc([N+](=O)[O-])c3)cs2)c1,0,-1,0,1,6,8.0*
O=C(Nc1sc2c(c1C(=O)O)CCCCC2)c1cccs1,1.0*,3,4,2,10,1
Cc1ccc(C(=O)Nc2sc3c(c2C(=O)NCc2ccco2)CCCC3)cc1,0,0,3,1,6,6
Cc1cccc(NC(=O)CN2C(=O)N/C(=C/c3cc(C)n(-c4cccnc4)c3C)C2=O)c1,-1,0,-1,6.6*,-3,0
COC(=O)c1cc(S(=O)(=O)NCc2cccc(OC)c2)cn1C,-1,0,1,5.3*,2,2
Nc1ccc(OCc2ccccc2)cc1[N+](=O)[O-],-1,-1,1,0,11*,3
COc1ccccc1CNC(=O)NNC(=O)CCn1nc(C)c([N+](=O)[O-])c1C,-2,0,-1,.,-3,.
CC(=O)N1CCc2cc(S(=O)(=O)NCCC(=O)NCc3ccccc3)ccc21,-1,-1,-2,.,-3,.
CC(=O)Nc1ccc(NC(=O)CSc2nnc(NC(=O)C3CC3)s2)cc1,-1,-4,2,6.5*,2,1
